Test results taken from PubChem BioAssay.
For part of these data: Measured potencies and affinities stand elsewhere. The source made the active and inactive calls.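 How the source made its calls, unless noted: active means compound raising the membrane signal above positive-control mean plus 3 SD in both repeats, and a primary screen hit; inactive means the rest.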

What was measured:
[1] = test system: TRPC4 beta (transient receptor potential cation channel C4), mouse; experiment: TRPC4 cation channel opening, retest – cell-based, Fluo4 calcium, HEK293 TRPC4beta/mu-opioid, duplicates, 10 µM, confirmation (AID 2426;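 active means fluorescence ratio normalized to control raised more than 50% in primary screen plus both repeat runs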); conditions: Fluo4 calcium fluorescence, at 10 µM; stronger effect = higher value
[2] = test system: transient receptor potential cation channel C4 beta (TRPC4), mouse; experiment: TRPC4 cation channel opening, second retest – cell-based, second round, Fluo4, HEK293 TRPC4beta/mu-opioid, 1 µM, confirmation (AID 2461;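 active means primary screen active and over 50% activation in each of two duplicate runs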); conditions: Fluo4 calcium fluorescence, at 1 µM; stronger effect = higher value
[3] = test system: TRPC4 (transient receptor potential cation channel C4 beta), mouse; experiment: potentiation of DAMGO EC20 TRPC4 response – cell-based, second round, Fluo-4, HEK293 TRPC4beta/mu-opioid, 1 µM, confirmation (AID 2554;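 active means primary screen hit whose fluorescence ratio, in both repeats, exceeds the weak agonist control mean by 3 SD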); conditions: DAMGO EC20, Fluo-4 calcium flux, at 1 µM; stronger effect = higher value
[4] = test system: TRPC4 beta (transient receptor potential cation channel C4), mouse; experiment: potentiation of DAMGO EC20 TRPC4 response – cell-based, Fluo-4, HEK293 TRPC4beta/mu-opioid, confirmation (AID 2555;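 active means primary screen hit whose calcium fluorescence ratio, in both repeats, exceeds the weak agonist control mean by 3 SD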); conditions: DAMGO EC20, Fluo-4 calcium flux, at 10 µM; stronger effect = higher value
[5] = molecular target: Short transient receptor potential channel 4 (Mus musculus) (UniProt Q9QUQ5); experiment: blockers of DAMGO-evoked TRPC4 calcium flux – cell-based, Fluo4, HEK293 TRPC4beta/mu-opioid, confirmation (AID 2636;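 active means calcium signal cut by more than 3 SD below the full-agonist control yet still positive, in both repeats and the earlier primary screen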); conditions: at 10 µM; stronger effect = higher value
Short transient receptor potential channel 4 (Mus musculus), sequence (Q9QUQ5 whole entry, looked up): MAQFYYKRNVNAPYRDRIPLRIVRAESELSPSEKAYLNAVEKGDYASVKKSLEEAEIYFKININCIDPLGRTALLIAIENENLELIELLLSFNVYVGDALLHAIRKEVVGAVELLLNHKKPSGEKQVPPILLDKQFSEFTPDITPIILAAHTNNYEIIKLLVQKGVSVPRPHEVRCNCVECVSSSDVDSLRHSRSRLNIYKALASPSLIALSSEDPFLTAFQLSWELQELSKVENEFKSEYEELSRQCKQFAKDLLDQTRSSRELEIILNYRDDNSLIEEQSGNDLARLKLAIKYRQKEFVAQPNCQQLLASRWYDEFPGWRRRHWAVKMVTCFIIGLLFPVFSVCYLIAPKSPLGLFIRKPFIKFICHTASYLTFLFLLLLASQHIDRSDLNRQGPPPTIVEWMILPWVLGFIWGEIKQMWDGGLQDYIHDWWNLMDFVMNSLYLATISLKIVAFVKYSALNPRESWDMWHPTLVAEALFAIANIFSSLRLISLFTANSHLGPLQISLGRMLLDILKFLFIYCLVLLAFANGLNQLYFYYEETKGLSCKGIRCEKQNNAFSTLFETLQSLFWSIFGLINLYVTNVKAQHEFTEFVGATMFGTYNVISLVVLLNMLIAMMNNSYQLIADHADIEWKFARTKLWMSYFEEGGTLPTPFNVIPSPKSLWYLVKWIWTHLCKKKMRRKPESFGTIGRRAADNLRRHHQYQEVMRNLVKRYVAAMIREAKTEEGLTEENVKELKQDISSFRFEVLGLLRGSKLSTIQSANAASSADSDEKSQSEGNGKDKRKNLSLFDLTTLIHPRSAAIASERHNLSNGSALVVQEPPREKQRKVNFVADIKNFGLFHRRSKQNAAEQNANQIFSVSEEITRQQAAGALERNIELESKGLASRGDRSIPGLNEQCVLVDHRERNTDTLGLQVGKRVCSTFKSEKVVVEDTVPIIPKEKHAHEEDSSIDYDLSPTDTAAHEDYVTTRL

[6] = molecular target: Short transient receptor potential channel 4 (Mus musculus) (UniProt Q9QUQ5); experiment: blockers of DAMGO-evoked TRPC4 calcium flux – cell-based, second round, Fluo4, HEK293 TRPC4beta/mu-opioid, 1 µM, confirmation (AID 2637;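 active means calcium signal ratio cut to more than 3 SD under the fully stimulated control mean yet still positive, in both repeats and the primary screen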;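 on inhibition: percent of integrated ratio relative to wells lacking test compound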); conditions: at 1 µM; stronger effect = higher value
[7] = molecular target: Short transient receptor potential channel 4 (Mus musculus) (UniProt Q9QUQ5); experiment: calcium entry via TRPC4 opening agents – cell-based, HEK293 TRPC4/mu-opioid, Fluo-4 calcium, dose response (AID 434937;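 active means primary screen activator hit with a dose response curve and TRPC4 channel activation at any tested dose; inactive means no activation, no dose response, or not a primary hit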)
[8] = molecular target: Short transient receptor potential channel 4 (Mus musculus) (UniProt Q9QUQ5); experiment: potentiation of DAMGO-evoked TRPC4 calcium signal – cell-based, HEK293 TRPC4/mu-opioid, Fluo-4 calcium, EC20 DAMGO, dose response (AID 434941;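 active means earlier screen potentiator hit that boosts the TRPC4 ion channel at some dose, with a dose response; inactive means no potentiation, no dose response, or not a prior hit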;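 further: calcium entry triggered by an EC20 dose of DAMGO at the co-expressed mu-opioid receptor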)
[9] = molecular target: Short transient receptor potential channel 4 (Mus musculus) (UniProt Q9QUQ5); experiment: block of DAMGO-driven TRPC4 calcium entry – cell-based, HEK293 TRPC4/mu-opioid, Fluo-4 calcium, dose response (AID 434942;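 active means primary screen inhibitor hit that blocks the TRPC4 channel at some tested dose, yielding a dose curve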)
[10] = molecular target: Short transient receptor potential channel 6 (Mus musculus) (UniProt Q61143); experiment: TRPC6 blockade by TRPC4 inhibitor hits – cell-based, HEK293, membrane potential dye, duplicate, selectivity assay for TRPC4 inhibitor project, confirmation (AID 434948;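 active means active in primary screen and both duplicates, each dropping signal beyond three positive-control SD with fluorescence still positive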); conditions: HEK293 TRPC6, membrane potential dye fluorescence, at 10 µM, stimulated with maximal-effect acetylcholine; stronger effect = higher value
Short transient receptor potential channel 6 (Mus musculus), sequence (Q61143 whole entry, looked up): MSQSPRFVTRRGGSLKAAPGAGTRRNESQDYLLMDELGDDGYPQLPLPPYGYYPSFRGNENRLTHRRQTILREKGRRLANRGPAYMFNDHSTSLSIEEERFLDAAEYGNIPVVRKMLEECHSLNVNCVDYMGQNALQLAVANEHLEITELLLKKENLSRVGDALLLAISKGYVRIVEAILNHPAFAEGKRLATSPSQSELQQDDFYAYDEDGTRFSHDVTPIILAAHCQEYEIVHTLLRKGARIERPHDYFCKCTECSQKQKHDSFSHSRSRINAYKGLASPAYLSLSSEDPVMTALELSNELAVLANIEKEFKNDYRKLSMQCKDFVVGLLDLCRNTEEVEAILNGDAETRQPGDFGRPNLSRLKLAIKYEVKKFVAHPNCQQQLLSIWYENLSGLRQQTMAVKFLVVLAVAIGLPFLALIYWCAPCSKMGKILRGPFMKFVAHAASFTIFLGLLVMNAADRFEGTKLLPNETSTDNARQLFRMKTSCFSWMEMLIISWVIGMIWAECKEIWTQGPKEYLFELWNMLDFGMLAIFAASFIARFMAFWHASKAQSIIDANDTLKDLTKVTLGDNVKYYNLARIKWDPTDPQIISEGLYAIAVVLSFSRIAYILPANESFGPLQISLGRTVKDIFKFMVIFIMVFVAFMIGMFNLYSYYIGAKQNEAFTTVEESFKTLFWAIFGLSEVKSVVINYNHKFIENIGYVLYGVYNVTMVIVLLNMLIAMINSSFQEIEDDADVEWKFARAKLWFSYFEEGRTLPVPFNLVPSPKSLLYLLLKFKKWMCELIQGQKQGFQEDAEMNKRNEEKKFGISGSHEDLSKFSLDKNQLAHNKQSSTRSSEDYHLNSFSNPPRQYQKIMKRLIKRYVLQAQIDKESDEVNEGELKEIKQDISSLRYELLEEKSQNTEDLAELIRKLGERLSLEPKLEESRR

[11] = molecular target: Short transient receptor potential channel 6 (Mus musculus) (UniProt Q61143); experiment: TRPC6 opening by TRPC4 activator hits – cell-based, HEK293, membrane potential dye, duplicate, selectivity assay for TRPC4 activator project, confirmation (AID 434950;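 active means membrane potential signal rise above negative control mean plus 3 SD in both duplicates, also active in the earlier TRPC4 screen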); conditions: HEK293 TRPC6, membrane potential fluorescence, at 10 µM; activation: stronger effect = higher value; outcome: activation
[12] = molecular target: Short transient receptor potential channel 6 (Mus musculus) (UniProt Q61143); experiment: positive modulators of mouse TRPC6 channel – HEK293 cells, membrane potential dye, duplicate, selectivity assay for TRPC4 potentiator project, confirmation (AID 434952); conditions: HEK293 TRPC6, membrane potential dye fluorescence, at 10 µM, maximal acetylcholine added after compound; stronger effect = higher value
[13] = molecular target: Short transient receptor potential channel 4 (Mus musculus) (UniProt Q9QUQ5); experiment: calcium flux activators in TRPC4/5HT1a cells, counter-screen for TRPC4 activator project, cell-based, second counter screen, HEK293 TRPC4/5HT1a, Fluo-4 (AID 434977;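 active means calcium signal rise above buffer-control mean plus 5 SD in both duplicates, and also a hit in the primary screen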); conditions: Fluo-4 calcium flux, at 10 µM; stronger effect = higher value
[14] = serotonin-gated TRPC4 signal block – cell-based, second counter screen, HEK293 TRPC4/5HT1a, Fluo-4, counter-screen for TRPC4 inhibitor project, confirmation (AID 434978;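 active means primary screen active whose calcium signal fell more than 3 SD beyond the full-serotonin control mean in both duplicate plates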;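 further: serotonin given first at submaximal then at maximal dose after compound preincubation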); conditions: Fluo-4 calcium flux, at 10 µM, serotonin added to trigger calcium flux; stronger effect = higher value
[15] = test system: TRPC4 (mouse), co-expressed with 5HT1a in HEK293; experiment: enhancement of serotonin-evoked TRPC4 response – cell-based, second counter screen, HEK293 TRPC4/5HT1a, Fluo-4, counter-screen for TRPC4 potentiator project, confirmation (AID 434979;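 active means signal rise over 3 SD above mean of control wells given weak agonist, in both repeats and first screen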); conditions: Fluo-4 calcium flux, at 10 µM, serotonin added at its EC20 dose; stronger effect = higher value
[16] = nonspecific calcium rise without TRPC4 – cell-based, HEK293 mu-opioid receptor line, counter-screen for TRPC4 activator project, confirmation (AID 449723;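 active means hit in primary screen, with calcium signal over 5 SD above buffer well mean in both duplicates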;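 further: counter screen cells carry the mu-opioid receptor alone and lack TRPC4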); conditions: HEK293 mu-opioid cells, Fluo-4 calcium fluorescence, at 10 µM; stronger effect = higher value
[17] = nonspecific potentiation of DAMGO calcium response – cell-based, HEK293 mu-opioid receptor line, counter-screen for TRPC4 allosteric potentiator project, confirmation (AID 449724;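 active means calcium signal rise more than 3 SD above the low-dose agonist control mean, in both duplicate plates and the primary screen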); conditions: HEK293 mu-opioid receptor cells, Fluo-4 calcium flux, at 10 µM, compound added before EC20 DAMGO stimulus; stronger effect = higher value

CC1CC(C)CN(CCCNC(=O)c2ccc(N3CCCC3=O)cc2)C1 (stereo not given)
outcome [1]: inactive
outcome [2]: inactive
outcome [3]: inactive
outcome [4]: inactive
outcome [5]: inactive
outcome [6]: inactive
outcome [7]: inactive
outcome [8]: inactive
outcome [9]: inactive
outcome [10]: inactive
outcome [11]: inactive
outcome [12]: inactive
outcome [13]: inactive
outcome [14]: inactive
potentiation [15]: 27.3% (active)
outcome [16]: inactive
outcome [17]: inactive

NC(=O)C(c1cccc(Cl)c1)c1ncc(C(F)(F)F)cc1Cl (stereo not given)
outcome [1]: inactive
outcome [2]: inactive
outcome [3]: inactive
outcome [4]: inactive
outcome [5]: inactive
outcome [6]: inactive
outcome [7]: inactive
outcome [8]: inactive
outcome [9]: inactive
outcome [10]: inactive
outcome [11]: inactive
outcome [12]: inactive
outcome [13]: inactive
outcome [14]: inactive
potentiation [15]: 7.72% (active)
outcome [16]: inactive
outcome [17]: inactive

CCOc1ccc2nc(N3CCCC(C(=O)NCC4CCCO4)C3)sc2c1 (stereo not given)
outcome [1]: inactive
outcome [2]: inactive
outcome [3]: inactive
outcome [4]: inactive
outcome [5]: inactive
outcome [6]: inactive
outcome [7]: inactive
outcome [8]: inactive
outcome [9]: inactive
outcome [10]: inactive
outcome [11]: inactive
outcome [12]: inactive
outcome [13]: inactive
outcome [14]: inactive
outcome [15]: inactive
outcome [16]: inactive
outcome [17]: inactive

CCn1c(=O)c2cc(C(=O)N(C)c3cc(C)ccc3OC)sc2c2ccccc21
outcome [1]: inactive
outcome [2]: inactive
outcome [3]: inactive
outcome [4]: inactive
inhibition [5]: 74% (active)
outcome [6]: inactive
outcome [7]: inactive
outcome [8]: inactive
outcome [9]: inactive
outcome [10]: inactive
outcome [11]: inactive
outcome [12]: inactive
outcome [13]: inactive
outcome [14]: inactive
outcome [15]: inactive
outcome [16]: inactive
outcome [17]: inactive

COc1cc2nc(=S)n3[nH]c(CCn4nc(C)cc4C)nc3c2cc1OC
outcome [1]: inactive
outcome [2]: inactive
outcome [3]: inactive
outcome [4]: inactive
outcome [5]: inactive
outcome [6]: inactive
outcome [7]: inactive
outcome [8]: inactive
outcome [9]: inactive
outcome [10]: inactive
outcome [11]: inactive
outcome [12]: inactive
outcome [13]: inactive
outcome [14]: inactive
outcome [15]: inactive
outcome [16]: inactive
outcome [17]: inactive

O=C(c1coc2ccc(O)c(CN3CCOCC3)c12)C1CC1
outcome [1]: inactive
outcome [2]: inactive
outcome [3]: inactive
outcome [4]: inactive
outcome [5]: inactive
outcome [6]: inactive
outcome [7]: inactive
outcome [8]: inactive
outcome [9]: inactive
outcome [10]: inactive
outcome [11]: inactive
outcome [12]: inactive
outcome [13]: inactive
outcome [14]: inactive
outcome [15]: inactive
outcome [16]: inactive
outcome [17]: inactive

Cc1cccc(N2CCN(C(=O)C3(S(=O)(=O)c4ccc(Cl)cc4)CC3)CC2)c1C
outcome [1]: inactive
outcome [2]: inactive
outcome [3]: inactive
potentiation [4]: 13% (active)
outcome [5]: inactive
outcome [6]: inactive
outcome [7]: inactive
outcome [8]: inactive
outcome [9]: inactive
outcome [10]: inactive
outcome [11]: inactive
outcome [12]: inactive
outcome [13]: inactive
outcome [14]: inactive
potentiation [15]: 15.1% (active)
outcome [16]: inactive
outcome [17]: inactive

CN(C)CCCNc1ncnc2c1cnn2Cc1ccccc1Cl
outcome [1]: inactive
outcome [2]: inactive
outcome [3]: inactive
potentiation [4]: 15% (active)
outcome [5]: inactive
outcome [6]: inactive
outcome [7]: inactive
outcome [8]: inactive
outcome [9]: inactive
outcome [10]: inactive
outcome [11]: inactive
outcome [12]: inactive
outcome [13]: inactive
outcome [14]: inactive
potentiation [15]: 19.8% (active)
outcome [16]: inactive
outcome [17]: inactive

O=C(OCCCCN1C(=O)c2ccccc2C1=O)c1ccc(S(=O)(=O)N2CCCC2)cc1
outcome [1]: inactive
outcome [2]: inactive
outcome [3]: inactive
outcome [4]: inactive
outcome [5]: inactive
outcome [6]: inactive
outcome [7]: inactive
outcome [8]: inactive
outcome [9]: inactive
outcome [10]: inactive
outcome [11]: inactive
outcome [12]: inactive
outcome [13]: inactive
outcome [14]: inactive
outcome [15]: inactive
outcome [16]: inactive
outcome [17]: inactive

O=C(NCc1ccccc1Cl)/C(=C\c1cccnc1)NC(=O)c1ccccc1
outcome [1]: inactive
outcome [2]: inactive
outcome [3]: inactive
outcome [4]: inactive
outcome [5]: inactive
outcome [6]: inactive
outcome [7]: inactive
outcome [8]: inactive
outcome [9]: inactive
outcome [10]: inactive
outcome [11]: inactive
outcome [12]: inactive
outcome [13]: inactive
outcome [14]: inactive
outcome [15]: inactive
outcome [16]: inactive
outcome [17]: inactive

c1ccc(Cn2nnc3cnccc32)cc1
outcome [1]: inactive
outcome [2]: inactive
outcome [3]: inactive
outcome [4]: inactive
inhibition [5]: 65% (active)
outcome [6]: inactive
outcome [7]: inactive
outcome [8]: inactive
outcome [9]: inactive
outcome [10]: inactive
outcome [11]: inactive
outcome [12]: inactive
outcome [13]: inactive
outcome [14]: inactive
outcome [15]: inactive
outcome [16]: inactive
outcome [17]: inactive

COC(=O)c1ccccc1NC(=O)c1cnn2cccnc12
outcome [1]: inactive
outcome [2]: inactive
outcome [3]: inactive
potentiation [4]: 16% (active)
outcome [5]: inactive
outcome [6]: inactive
outcome [7]: inactive
outcome [8]: inactive
outcome [9]: inactive
outcome [10]: inactive
outcome [11]: inactive
outcome [12]: inactive
outcome [13]: inactive
outcome [14]: inactive
potentiation [15]: 40.2% (active)
outcome [16]: inactive
outcome [17]: inactive

CCCCC(=O)Nc1cccc2c1C(=O)N(c1ccccc1)C2=O
outcome [1]: inactive
outcome [2]: inactive
outcome [3]: inactive
outcome [4]: inactive
outcome [5]: inactive
outcome [6]: inactive
outcome [7]: inactive
outcome [8]: inactive
outcome [9]: inactive
outcome [10]: inactive
outcome [11]: inactive
outcome [12]: inactive
outcome [13]: inactive
outcome [14]: inactive
outcome [15]: inactive
outcome [16]: inactive
outcome [17]: inactive

CCCNc1nc2ccccc2n2c(C)nnc12
outcome [1]: inactive
outcome [2]: inactive
outcome [3]: inactive
outcome [4]: inactive
inhibition [5]: 73% (active)
inhibition [6]: 39% (active)
outcome [7]: inactive
outcome [8]: inactive
outcome [9]: inactive
outcome [10]: inactive
outcome [11]: inactive
outcome [12]: inactive
outcome [13]: inactive
outcome [14]: inactive
outcome [15]: inactive
outcome [16]: inactive
outcome [17]: inactive

C=CCn1c(SCCN2CCCC2)nc2c([nH]c3ccccc32)c1=O
outcome [1]: inactive
outcome [2]: inactive
potentiation [3]: 21% (active)
outcome [4]: inactive
outcome [5]: inactive
outcome [6]: inactive
outcome [7]: inactive
outcome [8]: inactive
outcome [9]: inactive
outcome [10]: inactive
outcome [11]: inactive
outcome [12]: inactive
outcome [13]: inactive
outcome [14]: inactive
outcome [15]: inactive
outcome [16]: inactive
outcome [17]: inactive
